TDP1 cell CPT – qHTS for Inhibitors of human tyrosyl-DNA phosphodiesterase 1 (TDP1): qHTS in cells in presence of CPT; Potency, µM (doses to about 46.2 µM), actives largely listed as inhibitors; chicken DT40 Tdp1-/-;hTDP1 cells + 20 nM CPT, ATP luminescence, 48 h; 420,000 tested, 12% active; also: nearly all actives have a fitted effect of over 55% in size
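Chicken DT40 Tdp1-/- cells complemented with human TDP1, 400 cells/well, exposed to compounds plus 20 nM camptothecin for at least 48 h at 37 C; viability read as ATP content by CellTiter-Glo luminescence.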
IL1B secr inh – qHTS for Inhibitors of Inflammasome Signaling: IL-1-beta AlphaLISA Primary Screen. activity change, % at 57.5 µM. AID 743279, 2014. 360,000 tested, 4.7% active. THP-1 LPS/ATP IL-1B secretion, AlphaLISA, 16 h; active compounds read low; in the data active = activity change below about -50%; inconclusive = mostly about -30% to -49%
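THP-1 cells pretreated 1 hr with compounds (up to 57.5 uM final), then stimulated with LPS (250 ng/mL final) plus ATP (1.25 mM final); secreted IL-1B measured by AlphaLISA after 16 hr, decreased signal indicating inhibition.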
TDP1 cell noCPT – qHTS for Inhibitors of human tyrosyl-DNA phosphodiesterase 1 (TDP1): qHTS in cells in absence of CPT; DT40 Tdp1-/- hTDP1 cells, no CPT, ATP luminescence, 48 h; 420,000 tested, 15% active; Potency, µM (titrated, usually from 46.2 µM), hits mostly inhibitors; also: nearly all actives have a fitted effect of over 55% in size
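Readout: luminescence from CellTiter-Glo after 30 min in the dark at RT. Cells: DT40 Tdp1-/- with stable hTDP1, 400/well. Exposure: compounds alone, ≥48 hr, 37 °C.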
HT1080 IDH1KD tx – qHTS for induction of synthetic lethality in tumor cells producing 2HG: qHTS for the HT-1080-IDH1KD cell line. HT-1080 IDH1 knockdown viability, ATP luminescence, 48 h. Potency, µM (doses to about 46.1 µM), actives largely listed as cytotoxic. 360,000 tested, 2% active
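Viability of IDH1-knockdown HT-1080 fibrosarcoma cells was assessed by CellTiter-Glo after 48 h at 37 °C with titrated compound; concentration-effect curves were classified by fit quality and response size.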
HT1080-NT tox – qHTS for induction of synthetic lethality in tumor cells producing 2HG: qHTS for the HT-1080-NT fibrosarcoma cell line. HT-1080-NT fibrosarcoma viability, CellTiter-Glo ATP luminescence, 48 h. Potency, µM (top dose mostly 46.1 µM), actives largely listed as cytotoxic. 360,000 tested, 1.6% active;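 also: NT is the 2HG producing partner of a matched IDH1 knockdown line; nearly all actives have a fitted effect of over 55% in size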
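Fibrosarcoma NT cells, 750 per well in 5% FBS RPMI, were exposed to compound for 48 hours. Viability: CellTiter-Glo luminescence.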
Of the large screens only hits and unclear results are named; the others gave an inactive call. Hits are enriched below; roughly 19% of the tested compounds scored in any of these assays. Unless noted, calls follow the shape of the dose curve; as a rule, active = well fitted curve in the direction sought with a large enough effect; inconclusive = small, poorly fitted or top-dose-only effect, or another doubt; inactive = no such curve, though single readings can be large; an effect the other way counts as inactive or inconclusive.

CN1CCN(C(=O)COc2ccc3ccccc3c2)CC1	none
CCN1C[C@]2(C)CC[C@H](O)[C@@]34C5C[C@@H]6[C@@H](OC)C[C@@](O)(C5[C@H]6O)[C@@H](CC23)[C@@H]14 (some centres undefined)	none (no result: IL1B secr inh, HT1080 IDH1KD tx, HT1080-NT tox)
CCOC(=O)[C@]12Cc3ccccc3[C@H]1N(CCC(=O)OC)C(=O)c1cc(OC)ccc12	TDP1 cell CPT inconclusive, IL1B secr inh -117.8, TDP1 cell noCPT inconclusive, HT1080 IDH1KD tx inconclusive, HT1080-NT tox inconclusive
OC1CCCCC1N1CCC(c2ccccc2)CC1 (centres undefined)	none
CC/C(=N\N1CCCCCC1)c1c(O)n(-c2ccccc2C)c(=O)[nH]c1=O	TDP1 cell CPT 20.6µM, TDP1 cell noCPT 14.6µM
CC1CN1P(=O)(Oc1ccccc1)N1CC1C (centres undefined)	none
COc1ccc(-c2ccc3c(c2)CN(CC(C)C)Cc2cnnn2-3)cc1	TDP1 cell CPT 16.4µM, IL1B secr inh inconclusive, TDP1 cell noCPT inconclusive
CCOC(=O)c1ccc(NC(=O)c2nc[nH]c2C(=O)NCCNC(=O)c2[nH]cnc2C(=O)Nc2ccc(C(=O)OCC)cc2)cc1	TDP1 cell CPT 2.91µM, TDP1 cell noCPT 3.66µM
CCOc1ccccc1NC(=O)NCc1ccc2c(c1)CCN2C(=O)c1ccccc1	TDP1 cell CPT 23.1µM, TDP1 cell noCPT 16.4µM (no result: IL1B secr inh, HT1080 IDH1KD tx, HT1080-NT tox)
O=C(COc1ccc2ccccc2c1)N1CCN(CC2CC3C=CC2C3)CC1 (centres undefined)	TDP1 cell CPT 18.4µM, TDP1 cell noCPT 18.4µM
Cc1ccc(C)c(CN2C(=O)c3ccccc3Sc3ccc(C(=O)N4CCC5(CC4)OCCO5)cc32)c1	TDP1 cell CPT inconclusive, TDP1 cell noCPT 20.6µM (no result: IL1B secr inh, HT1080 IDH1KD tx, HT1080-NT tox)
S=C(NCc1ccccc1)NCC1COc2ccccc2O1 (centres undefined)	HT1080 IDH1KD tx inconclusive, HT1080-NT tox inconclusive
COc1ccc2c(c1)[C@@]13CCC=C[C@H]1[C@@H](C2)NCC3	TDP1 cell noCPT inconclusive, HT1080 IDH1KD tx inconclusive, HT1080-NT tox inconclusive
COc1ccc2nc(NC(=O)CCNS(=O)(=O)c3ccc4c(c3)oc(=O)n4C)sc2c1	TDP1 cell noCPT inconclusive
CCOC(=O)[C@]12Cc3cc(OC)ccc3[C@H]1N(CCC(=O)OC)C(=O)c1cc(OC)ccc12	TDP1 cell CPT inconclusive, IL1B secr inh -54.0, TDP1 cell noCPT 14.6µM, HT1080 IDH1KD tx inconclusive, HT1080-NT tox inconclusive
COC(=O)C1=C(c2ccc(Cl)c(C(F)(F)F)c2)C[C@@H]2CC[C@H]1N2C(=O)NCCOc1ccc(OC)cc1	TDP1 cell CPT inconclusive, IL1B secr inh -63.0, TDP1 cell noCPT inconclusive, HT1080 IDH1KD tx inconclusive, HT1080-NT tox inconclusive
CC(=O)O[C@H]1CC[C@H]2[C@@H]3CCC4=CC(=O)CCC4=C3C=C[C@]12C	TDP1 cell CPT inconclusive (no result: IL1B secr inh, HT1080 IDH1KD tx, HT1080-NT tox)
O=C(Nc1ccccc1)C1=C[C@H](c2ccccc2)C[C@H](OCCCCO)O1	TDP1 cell CPT 16.4µM, TDP1 cell noCPT inconclusive
c1ccc(-c2[nH]c(-c3ccccc3)[n+](CC3CO3)c2-c2ccccc2)cc1 (centres undefined)	TDP1 cell CPT 5.8µM, IL1B secr inh -56.3, TDP1 cell noCPT 10.3µM
CCC1(CC)C(=O)NC(=O)N(CCc2ccccn2)C1=O	HT1080 IDH1KD tx inconclusive
Cc1ccc(S(=O)(=O)N2Cc3cc(N4CCOCC4)ccc3-n3nncc3C2)cc1	TDP1 cell noCPT inconclusive
CCC(OC(C)=O)C(CC(C)NC)(c1ccccc1)c1ccccc1 (centres undefined)	TDP1 cell CPT 21.9µM, TDP1 cell noCPT 24.6µM (no result: IL1B secr inh, HT1080 IDH1KD tx, HT1080-NT tox)
COc1ccc(OCC(=O)N2CCN(Cc3c[nH]c4ccccc34)CC2)cc1	TDP1 cell CPT 1.64µM, TDP1 cell noCPT 3.66µM
O=C1Nc2cc(C(=O)N3CCC4(CC3)OCCO4)ccc2S/C1=C\c1ccccc1	TDP1 cell CPT inconclusive, TDP1 cell noCPT inconclusive, HT1080 IDH1KD tx inconclusive, HT1080-NT tox inconclusive
Oc1ccc(CCNCc2cc3c(cc2Br)OCO3)cc1	TDP1 cell CPT inconclusive, IL1B secr inh inconclusive, TDP1 cell noCPT 29.1µM
COc1cc(CC2C(=O)N(C)C(=O)N(C)C2=O)ccc1OCc1ccccc1	TDP1 cell CPT inconclusive
CC(=O)NC(C)Cc1ccccc1 (centres undefined)	none
ClCC1CO1 (centres undefined)	none (no result: IL1B secr inh, HT1080 IDH1KD tx, HT1080-NT tox)
Cc1noc(C(=O)Nc2sc3c(c2C#N)CCC3)c1Cl	TDP1 cell CPT inconclusive, TDP1 cell noCPT inconclusive
CC(C)(C)NCc1cccn1-c1sc2c(c1C#N)CCCC2	TDP1 cell CPT inconclusive
Cc1ccc2c(c1)CCCN2N=O	TDP1 cell CPT inconclusive
Cc1ccc([C@H]2C[C@@H](O)[C@H](n3cc(COC(=O)c4ccccc4)nn3)CN2CC2CCCCC2)cc1	TDP1 cell CPT inconclusive, TDP1 cell noCPT inconclusive
Clc1cccc(N2Cc3cc(-c4ccccc4)ccc3-n3nncc3C2)c1	TDP1 cell CPT 2.59µM, IL1B secr inh -110.3, TDP1 cell noCPT 3.66µM, HT1080 IDH1KD tx 10.3µM, HT1080-NT tox 10.3µM
COc1ccc(CN2CCN(C(=O)COc3ccccc3)CC2)c(OC)c1	TDP1 cell noCPT inconclusive (no result: IL1B secr inh, HT1080 IDH1KD tx, HT1080-NT tox)
CCCOP(=O)(OCCC)C(Nc1ccc(C(C)C)cc1)c1ccc([N+](=O)[O-])cc1 (centres undefined)	TDP1 cell CPT inconclusive, IL1B secr inh inconclusive, TDP1 cell noCPT 16.4µM, HT1080 IDH1KD tx inconclusive, HT1080-NT tox inconclusive
COc1ccccc1CN1CCN(C(=O)COc2ccc3ccccc3c2)CC1	TDP1 cell CPT inconclusive
COC(=O)C1(C(=O)O)Cc2cc([N+](=O)[O-])ccc2N2CCCC21 (centres undefined)	none
Oc1cc(O)c2c(c1)OC(c1cc(O)c(O)c(O)c1)C(O)C2 (centres undefined)	TDP1 cell CPT 3.26µM, TDP1 cell noCPT inconclusive (no result: IL1B secr inh, HT1080 IDH1KD tx, HT1080-NT tox)
Cc1ccc(NC(=O)NCc2ccc3c(c2)CCN3C(=O)c2ccccc2)c(Cl)c1	TDP1 cell CPT inconclusive, TDP1 cell noCPT 23.1µM (no result: IL1B secr inh, HT1080 IDH1KD tx, HT1080-NT tox)
c1cc2c(cc1N1CCCCC1)CNCc1cnnn1-2	HT1080-NT tox inconclusive
C[C@@]12CC[C@@H]3c4ccc(O)cc4C[C@H](CCCCCCCCCS(=O)CCCC(F)(F)C(F)(F)F)[C@H]3[C@@H]1CC[C@@H]2O (some centres undefined)	TDP1 cell noCPT 11.9µM (no result: IL1B secr inh, HT1080 IDH1KD tx, HT1080-NT tox)
CCCCOc1ccc(CN2C(=O)C(=O)c3cc(C)ccc32)cc1OC	TDP1 cell CPT 1.03µM, TDP1 cell noCPT 0.731µM (no result: IL1B secr inh, HT1080 IDH1KD tx, HT1080-NT tox)

Source: PubChem BioAssay
